Where “and” joins values, the source holds several entries; their conditions need not be identical. Equal entries are not always repeated. Records with an inconclusive call do not appear. Values without a mark were called inactive. Calls of active or inactive are those of the source. Calls follow the shape of the dose curve; as a rule, active = well fitted inhibition curve with a large enough effect; inconclusive = small, poorly fitted or top-dose-only effect; inactive = flat fitted curve, though single readings scatter.
% is scaled to controls: 0 for no effect and ±100 for the full control effect; potency is read from the fitted curve at half-maximal effect.
Also: nearly all actives have a fitted effect of over 60% in size.

In the first assay the test system is NIH3T3. As to the kind of experiment: Cytotoxic Profiling of Annotated Libraries Using Quantitative High-Throughput Screening (AID 1296008). The conditions noted are these: Five cell lines viability, CellTiter-Glo ATP luminescence, 48-72 h; max response: active compounds read low. In short, it runs like this:
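Cytotoxicity was measured as CellTiter-Glo ATP luminescence, read after 10 min at room temperature. Compound treatment of the cells lasted 48 or 72 hr at 37 degrees Celsius in a qHTS format.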
In general terms: Cellular ATP, detected with luciferase, serves as a proxy for viable cell number.
As to `O=[N+]([O-])c1c2ccccc2cc2ccccc12`, the max response was -10.2%.

For the compound `COC1=CC(C)=C[C@@H](C)[C@@H](O)[C@@H](C)CC(C)=CC=C[C@H](OC)[C@H]([C@@H](C)[C@@H](O)[C@H](C)[C@@]2(O)C[C@@H](O)[C@H](C)[C@@H](C(C)C)O2)OC1=O`, the Potency was 14.8 nM (active).

In the case of `CC=C(C)C(=O)O[C@H]1C(C)=C2[C@@H]3OC(=O)[C@@](C)(O)[C@@]3(O)[C@@H](OC(=O)CCC)C[C@](C)(OC(C)=O)[C@@H]2[C@@H]1OC(=O)CCCCCCC`, the Potency is 18.7 nM (active).

`CC[C@H]1C=CC=CC[C@@H](C)[C@H](O)[C@@](C)(O)C(=O)[C@@H](C)[C@H](O)[C@@H](C)C(=O)[C@@H](C)[C@H](O)[C@@H](C)C=CC(=O)O[C@@H]2[C@@H](C)[C@H](CC1)O[C@]1(CC[C@H](C)[C@H](C[C@@H](C)O)O1)[C@H]2C`: the Potency is 16600 nM (active).

Take `CCO/N=C(\CC)C1=C(O)CC(c2c(C)cc(C)cc2C)CC1=O` (configuration not stated): the max response was -12.4%.

In the case of `COc1ccc(C(=O)c2c(C)n(CCN3CCOCC3)c3cc(I)ccc23)cc1`, the compound was called inactive.

Turning to `O=C(O)CNC(=O)c1c(O)c2ccccc2n(Cc2ccccc2)c1=O`, the max response was -11% and 0.668%.

As to `C[C@@H]1O[C@@H](O[C@@H]2C=C3CC[C@@H]4[C@@H](CC[C@]5(C)[C@H](c6ccc(=O)oc6)CC[C@@]45O)[C@@]3(C)CC2)[C@H](O)[C@H](O)[C@H]1O`, the Potency is 3720 nM (active).

As for `Nc1ccc(Cl)cc1`, the max response is 2.51%.

Regarding `O=C(Nc1ccccc1-c1ccc(Cl)cc1)c1cccnc1Cl`, the result was inactive.

For `CS(=O)(=O)c1ccc(C(=O)C2C(=O)CCCC2=O)c([N+](=O)[O-])c1`, the max response is 4.33%.

As to `O=[N+]([O-])c1ncc[nH]1`, the max response is -0.757%.

Turning to `CC(Cc1ccc(O)cc1)NCC(O)c1cc(O)cc(O)c1` (configuration not stated), the max response is -6.43%.

With `Oc1ccc2c3c1O[C@H]1[C@@H](O)C=C[C@H]4[C@@H](C2)NCC[C@@]341`, the max response was -2.9%.

For `Fc1cc(Br)ccc1CBr`, the compound was called inactive.

Turning to `CO/C=C(/C(=O)OC)c1ccccc1Oc1cc(Oc2ccccc2C#N)ncn1`, the Potency was 6860 nM (active).

Regarding `CC1(C)CC/C(=C/c2ccc(Cl)cc2)C1(O)Cn1cncn1` (configuration not stated), the max response was -11.7%.

On to `Cc1c(C(=O)Nc2cccc(C(F)(F)F)c2)cc(-c2ccccc2)n1CCCN1CCOCC1`, for which the max response was -26.5% and -21.7%.

For `C#C[C@]1(O)C=C[C@@H]2[C@@H]3CCC4=CC(=O)CC[C@@H]4[C@H]3CC[C@@]21CC`, the max response is -5.86%.

As for `C[C@H]1CCCC=CC2C[C@H](O)C[C@@H]2[C@H](O)C=CC(=O)O1` (some centres not stated), the Potency is 1050 nM (active).

On to `COC(=O)c1cncn1C(C)c1ccccc1` (configuration not stated), for which the max response is 3.22%.

On to `CC[C@@H]1[C@@H](C)O[C@@](O)([C@@H](C)[C@H](O)[C@H](C)[C@H]2OC(=O)C=CC=C[C@@H](C)[C@@H]([C@@H](C)[C@@H](O)[C@H](C)[C@@]3(O)C[C@H](O[C@H]4C[C@H](O)[C@H](O)[C@H](C)O4)[C@H](CC)[C@@H](C)O3)OC(=O)C=CC=C[C@@H]2C)C[C@H]1O[C@H]1C[C@H](O)[C@H](O)[C@H](C)O1`, for which the Potency was 1660 nM (active).

Turning to `COCCOCCO`, the max response was 2.23%.

As for `CC(=Cc1csc(C)n1)[C@@H]1C[C@H]2O[C@@H]2CCC[C@H](C)[C@@H](O)[C@@H](C)C(=O)C(C)(C)[C@@H](O)CC(=O)O1`, the max response was -77%.

On to `CCCCOC(=O)c1ccccc1C(=O)OCc1ccccc1`, for which the max response is -6.85%.

Turning to `C=C[C@@H]1CN2CCC1C[C@H]2[C@H](O)c1ccnc2ccccc12` (some centres not stated), the max response is -22.5%.

As to `O=S(=O)(O)C(F)(F)C(F)(F)C(F)(F)C(F)(F)C(F)(F)C(F)(F)C(F)(F)C(F)(F)F`, the compound was called inactive.

Consider `CC1=C(O)C(=O)C=C2C1=CC=C1[C@@]2(C)CC[C@@]2(C)[C@@H]3C[C@](C)(C(=O)O)CC[C@]3(C)CC[C@]12C`, for which the Potency was 3320 nM (active).

A further assay deals with HACAT. As to the kind of experiment: qHTS assay to identify novel small-molecules to repurpose for Merkel cell carcinoma treatment (AID 1296009). The conditions noted are these: MCC and control cell lines, CellTiter-Glo viability, 72 h; at 44.8 µM (top of the series) unless noted. The method in brief:
(§1)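 72 hr, 37 degree celsius; NPC 8-pt / MIPE 11-pt dose response; compound pinned in DMSO; CellTiter-Glo, 10 min RT, luminescence; normalized to no-cell and DMSO controls.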
For orientation: Quantitative high-throughput screening tests each substance at several concentrations.
As for `C[C@](O)(COc1ccc(C#N)cc1)C(=O)Nc1ccc(C#N)c(C(F)(F)F)c1`, the compound was called inactive.

Turning to `COc1ccc(C(=O)c2c(C)n(CCN3CCOCC3)c3cc(I)ccc23)cc1`, the call was inactive.

For `O=C(O)CNC(=O)c1c(O)c2ccccc2n(Cc2ccccc2)c1=O`, the compound was classed as inactive.

Consider `COCC1(CO)C(=O)C2CCN1CC2` (configuration not stated), for which the compound was called inactive.

For `Fc1cc(Br)ccc1CBr`, the compound was called inactive.

On to `C#C[C@]1(O)C=C[C@@H]2[C@@H]3CCC4=CC(=O)CC[C@@H]4[C@H]3CC[C@@]21CC`, for which the result was inactive.

Another assay deals with MCC-13. Described as above. The conditions noted are these: MCC and control cell lines, CellTiter-Glo viability, 72 h; series mostly up to 46 µM; activity change, negative = cytotoxicity: at the top concentration; outcome: at the top concentration. The method in brief: as §1
On to `S=C(SSC(=S)N1CCCCC1)N1CCCCC1`, for which the Potency was 168 nM (active).

On to `O=[N+]([O-])c1c2ccccc2cc2ccccc12`, for which the “activity change, negative = cytotoxicity” value is -0.622% [at 92.7 µM].

In the case of `COC1=CC(C)=C[C@@H](C)[C@@H](O)[C@@H](C)CC(C)=CC=C[C@H](OC)[C@H]([C@@H](C)[C@@H](O)[C@H](C)[C@@]2(O)C[C@@H](O)[C@H](C)[C@@H](C(C)C)O2)OC1=O`, the Potency was 166 nM (active).

Regarding `C[C@](O)(COc1ccc(C#N)cc1)C(=O)Nc1ccc(C#N)c(C(F)(F)F)c1`, the “activity change, negative = cytotoxicity” value is 1.9%.

As for `C[C@@]12OC(=O)[C@]1([C@@H](O)[C@@H]1C=CCCC1)NC(=O)[C@H]2CCCl`, the Potency was 3320 nM (active).

For the compound `CC=C(C)C(=O)O[C@H]1C(C)=C2[C@@H]3OC(=O)[C@@](C)(O)[C@@]3(O)[C@@H](OC(=O)CCC)C[C@](C)(OC(C)=O)[C@@H]2[C@@H]1OC(=O)CCCCCCC`, the Potency is 1870 nM (active).

Regarding `CCO/N=C(\CC)C1=C(O)CC(c2c(C)cc(C)cc2C)CC1=O` (configuration not stated), the “activity change, negative = cytotoxicity” value was -1.06% [at 92.7 µM].

On to `COc1ccc(C(=O)c2c(C)n(CCN3CCOCC3)c3cc(I)ccc23)cc1`, for which the “activity change, negative = cytotoxicity” value is -17.9%.

Consider `O=C(O)CNC(=O)c1c(O)c2ccccc2n(Cc2ccccc2)c1=O`, for which the “activity change, negative = cytotoxicity” value was 0.622%.

Consider `C[C@@H]1O[C@@H](O[C@@H]2C=C3CC[C@@H]4[C@@H](CC[C@]5(C)[C@H](c6ccc(=O)oc6)CC[C@@]45O)[C@@]3(C)CC2)[C@H](O)[C@H](O)[C@H]1O`, for which the Potency is 37.2 nM (active).

On to `COCC1(CO)C(=O)C2CCN1CC2` (configuration not stated), for which the “activity change, negative = cytotoxicity” value was -12.5%.

As for `Nc1ccc(Cl)cc1`, the “activity change, negative = cytotoxicity” value is 4.91% [at 92.7 µM].

Turning to `O=C(Nc1ccccc1-c1ccc(Cl)cc1)c1cccnc1Cl`, the “activity change, negative = cytotoxicity” value was -0.408% [at 92.7 µM].

With `CS(=O)(=O)c1ccc(C(=O)C2C(=O)CCCC2=O)c([N+](=O)[O-])c1`, the “activity change, negative = cytotoxicity” value was -7.09% [at 92.7 µM].

On to `O=C(O)c1cc(Oc2ccc(C(F)(F)F)cc2Cl)ccc1[N+](=O)[O-]`, for which the “activity change, negative = cytotoxicity” value was -3.74%.

As to `O=[N+]([O-])c1ncc[nH]1`, the “activity change, negative = cytotoxicity” value is -3.92%.

Consider `CC(Cc1ccc(O)cc1)NCC(O)c1cc(O)cc(O)c1` (configuration not stated), for which the “activity change, negative = cytotoxicity” value is 8.8%.

As to `Nc1ccc(Cl)cc1N`, the “activity change, negative = cytotoxicity” value is 0.787% [at 92.7 µM].

`Oc1ccc2c3c1O[C@H]1[C@@H](O)C=C[C@H]4[C@@H](C2)NCC[C@@]341`: the “activity change, negative = cytotoxicity” value is -4.45% [at 92.7 µM].

Consider `Fc1cc(Br)ccc1CBr`, for which the “activity change, negative = cytotoxicity” value was 12.9%.

Take `CC1(C)CC/C(=C/c2ccc(Cl)cc2)C1(O)Cn1cncn1` (configuration not stated): the “activity change, negative = cytotoxicity” value is 0.277% [at 92.7 µM].

On to `Cc1c(C(=O)Nc2cccc(C(F)(F)F)c2)cc(-c2ccccc2)n1CCCN1CCOCC1`, for which the “activity change, negative = cytotoxicity” value was -15%.

`CCCN1CCO[C@@H]2c3cc(O)ccc3OC[C@@H]21`: the “activity change, negative = cytotoxicity” value is -1.27%.

On to `C#C[C@]1(O)C=C[C@@H]2[C@@H]3CCC4=CC(=O)CC[C@@H]4[C@H]3CC[C@@]21CC`, for which the “activity change, negative = cytotoxicity” value was -7.44%.

For the compound `C[C@H]1CCCC=CC2C[C@H](O)C[C@@H]2[C@H](O)C=CC(=O)O1` (some centres not stated), the “activity change, negative = cytotoxicity” value is -82.2%.

Take `COC(=O)c1cncn1C(C)c1ccccc1` (configuration not stated): the “activity change, negative = cytotoxicity” value is -7.13%.

`CC[C@@H]1[C@@H](C)O[C@@](O)([C@@H](C)[C@H](O)[C@H](C)[C@H]2OC(=O)C=CC=C[C@@H](C)[C@@H]([C@@H](C)[C@@H](O)[C@H](C)[C@@]3(O)C[C@H](O[C@H]4C[C@H](O)[C@H](O)[C@H](C)O4)[C@H](CC)[C@@H](C)O3)OC(=O)C=CC=C[C@@H]2C)C[C@H]1O[C@H]1C[C@H](O)[C@H](O)[C@H](C)O1`: the Potency is 16600 nM (active).

For `COCCOCCO`, the “activity change, negative = cytotoxicity” value is 19.6% [at 92.7 µM].

Consider `CCCCOC(=O)c1ccccc1C(=O)OCc1ccccc1`, for which the “activity change, negative = cytotoxicity” value is 12.6% [at 92.7 µM].

Turning to `C=C[C@@H]1CN2CCC1C[C@H]2[C@H](O)c1ccnc2ccccc12` (some centres not stated), the “activity change, negative = cytotoxicity” value is -4.46%.

On to `O=S(=O)(O)C(F)(F)C(F)(F)C(F)(F)C(F)(F)C(F)(F)C(F)(F)C(F)(F)C(F)(F)F`, for which the “activity change, negative = cytotoxicity” value is -1.33% [at 92.7 µM].

As for `CC1=C(O)C(=O)C=C2C1=CC=C1[C@@]2(C)CC[C@@]2(C)[C@@H]3C[C@](C)(C(=O)O)CC[C@]3(C)CC[C@]12C`, the Potency is 4180 nM (active).

As for `CC(C)Oc1cccc(NC(=O)c2ccccc2C(F)(F)F)c1`, the “activity change, negative = cytotoxicity” value was -3.71% [at 92.7 µM].

(Values after PubChem BioAssay (NCATS).)
